Test in all cases: qHTS profiling for inhibitors of Plasmodium falciparum proliferation (AID 504749); note: nearly all actives have a fitted effect of over 60% in size
Conditions in all cases: P. falciparum in erythrocytes, SYBR Green DNA, 72 h; series mostly up to 28.7 µM
For orientation: qHTS replaces the single test concentration by a dilution series.

The subject of one test is CP262. In short, it runs like this:
(§1)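 Quantitative HTS: compounds pinned into medium, infected erythrocytes added (0.3% parasitemia, 2.5% hematocrit), 72 h culture at 37 C under 5% CO2. Saponin/Triton lysis with SYBR Green I, overnight RT, then fluorescence read.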

The test system of another test is CP265. In short, it runs like this:
as §1

The subject of the next test is CP266. The method in brief: as §1
The subject of a further test is CP268. In short, it runs like this:
as §1

For another test, the system named is CP269. In short, it runs like this: as §1
Another test has as its system CP286. The method in brief:
as §1

Another test concerns CP297. The method in brief: as §1
A further test concerns CP305. The method in brief: as §1
Another test deals with CP315. In short, it runs like this: as §1
A further test relates to CP325. In short, it runs like this:
as §1

In the next test the test system is CP329. In short, it runs like this:
as §1

The subject of the next test is CP335. In short, it runs like this: as §1
For another test, the system named is DFO2036. In short, it runs like this: as §1
A further test has as its system DIV14. In short, it runs like this:
as §1

In a further test the test system is DIV17. In short, it runs like this:
as §1

The test system of the next test is DIV30. The method in brief:
as §1

The test system of the next test is Dd2. The method in brief: as §1
A further test has as its system ECU. In short, it runs like this:
as §1

In another test the test system is FAB9. In short, it runs like this: as §1
The subject of the next test is CP291. In short, it runs like this: as §1

Results filed as inconclusive are left out. A number with no mark means an inactive call. Calls of active or inactive are those of the source. Calls come from the whole dose curve; as a rule, active = well fitted inhibition curve with a large enough effect; inconclusive = small, poorly fitted or top-dose-only effect; inactive = flat fitted curve, though single readings scatter.
Potency is the fitted concentration of half-maximal effect.

Take `Cc1ncsc1CCCl`: the Potency result in the test with CP262, in the test on CP265, with CP268, in the test on CP269, with CP286 and in the test on CP297 was “inactive” each time. The Potency entry with CP305, in the test with CP315, in the test on CP325, in the test with CP329, in the test with CP335 and in the test with DFO2036 was “inactive” each time. The Potency result in the test on DIV14, in the test on DIV17, in the test on DIV30, in the test with Dd2, in the test with ECU and with FAB9 was “inactive” throughout. For the same compound, the result with CP266 was inactive.

`COc1ccc2c(c1OC)C(=O)O[C@H]2[C@@H]1c2cc3c(cc2CCN1C)OCO3`: the Potency result in the test on CP262, in the test with CP268, with CP269, with CP291, with CP297 and in the test on CP305 was “inactive” in each case. Also, the Potency result in the test on CP315, in the test on CP325, with CP329, with CP335, with DIV14 and with DIV17 was “inactive” each time. For the same compound, the Potency entry in the test on DIV30 is “inactive”. In the test on CP266, the compound was called inactive.

Take `COP(=S)(OC)Oc1ccc(SC)c(C)c1`: the Potency result with CP262, in the test on CP265, in the test on CP268, with CP269, with CP286 and with CP297 was “inactive” each time. The Potency entry with CP305, with CP315, in the test with CP325, in the test with CP329, with CP335 and in the test with DFO2036 was “inactive” throughout. Also, the Potency entry in the test on DIV14, with DIV17, in the test with DIV30, in the test on Dd2, with ECU and in the test with FAB9 was “inactive” throughout. In addition, the call in the test on CP266 was inactive.

Turning to `NC(=O)c1cc([N+](=O)[O-])cc([N+](=O)[O-])c1`, the compound was called inactive in the test with CP266. The Potency entry in the test with CP268, with CP286, with CP291, in the test on CP297, in the test with CP305 and in the test with CP315 was “inactive” in each case. Further, the Potency entry in the test on DIV30, in the test with Dd2, in the test with ECU and in the test on FAB9 was “inactive” in each case.

For `Clc1ccc(C(c2ccc(Cl)cc2)C(Cl)(Cl)Cl)cc1`, the Potency result in the test on CP262, in the test with CP265, with CP268, in the test with CP269, with CP286 and in the test on CP291 was “inactive” in each case. Also, the Potency result in the test on CP305, in the test with CP315, in the test with CP325, in the test on CP329, with CP335 and in the test with DFO2036 was “inactive” in each case. Further, the Potency result in the test with Dd2, in the test with ECU and with FAB9 was “inactive” each time. Moreover, the compound was called inactive in the test with CP266.

Turning to `NNc1ccccc1`, the Potency result in the test with CP262, with CP265, in the test with CP268, with CP269, with CP286 and in the test with CP297 was “inactive” each time. Besides, the Potency entry in the test on CP305, in the test with CP325, with CP329, in the test with CP335, with DFO2036 and with DIV14 was “inactive” in each case. Further, the Potency result in the test on DIV17, with DIV30, with Dd2, in the test on ECU and in the test with FAB9 was “inactive” each time. Besides, in the test with CP266, the compound was called inactive.

On to `O=C1c2ccccc2C(=O)c2ccccc21`, for which the Potency result in the test on CP262, with CP268, in the test on CP286, in the test with CP291, with CP297 and with CP315 was “inactive” throughout. Moreover, the Potency result in the test with CP325, in the test on CP329 and in the test with DFO2036 was “inactive” each time. In addition, in the test with CP265, the Potency is 10 µM (active). In the test with CP266, the outcome was inactive.

Turning to `CC(C)NC(C)C`, the Potency entry with CP262, in the test on CP265, in the test on CP268, with CP269, in the test on CP286 and in the test with CP291 was “inactive” in each case. For the same compound, the Potency result in the test on CP297, in the test with CP305, in the test on CP325, in the test on CP329, with DFO2036 and with DIV14 was “inactive” throughout. Besides, the Potency entry with DIV17, in the test on DIV30, in the test with Dd2, in the test with ECU and in the test on FAB9 was “inactive” each time. In the test on CP266, the compound was called inactive.

`O=C1Nc2ccc(Cl)cc2C(c2ccccc2Cl)=NC1O` (stereo not given): the Potency entry with CP265, with CP268, in the test with CP269, in the test with CP286, in the test with CP291 and in the test on CP297 was “inactive” throughout. Also, the Potency result in the test with CP305, in the test on CP315, with CP325, in the test on CP329, in the test with CP335 and in the test with DFO2036 was “inactive” each time. Besides, the Potency result in the test on DIV14, with DIV17, in the test on DIV30, in the test on Dd2, in the test with ECU and with FAB9 was “inactive” each time. Besides, the call in the test on CP266 was inactive.

The record behind these values is PubChem BioAssay (NCATS).
